# The panel holds about 83,000 compounds, 20% with a hit somewhere; the sample as a whole holds those more often.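 Method: cells in 96-well plates; compound added at one concentration; 48 h incubation; percent growth measured; values under 10 scored active.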 The source made the active and inactive calls.
# Tested on: DU-145 prostate
# Assay: NCI-60 one-dose screen, 48 h (100 = growth as untreated, 0 = no growth, -100 = all killed)
# Details: 10 µM unless noted
row,Compound,growth
1,CC(=O)N1N=C(c2ccc(Cl)cc2)CC1c1c(C)nn(-c2ccccc2)c1N(C)Cc1ccccc1 (stereo not given),94.5% (inactive)
2,CC1(C)CC2(C)CC(=O)C1C(C(=O)O)C2C(=O)O (stereo not given),120% (inactive)
3,COc1ccc(-c2cnc(SCC(=O)Nc3ccc(-c4nc5ccccc5s4)cc3)n2-c2ccc(OC)cc2)cc1,120% (inactive)
4,COc1ccc2c(c1)[n+](=O)c(C(=O)/C=C/c1cc(OC)c(OC)c(OC)c1)c(C)n2[O-],47.6% (inactive)
5,Nc1c(C(=O)Nc2cccc(Cl)c2)sc2nc3c(cc12)C(O)CCC3 (stereo not given),7.3% (active)
6,COc1cccc(-c2nc(-c3ccc(N)cc3)co2)c1,102% (inactive)
7,O=C(Nc1ccccc1S)c1ccccc1,111% (inactive)
8,COc1ccc2c(c1)c(CC(=O)[Se]C)c(C)n2C(=O)c1ccc(Cl)cc1,-7.9% (active)
9,Nc1nc(SCc2cccnc2)c2ncn(C3OC(CO)C(O)C3O)c2n1 (stereo not given),113% (inactive)
10,O=C1c2cc3c(cc2-c2c1c1ccc(Cl)cc1c(=O)n2CCCNCCO)OCO3,-93.7% (active)
11,N#Cc1c(NC(=O)c2ccco2)[n+]([O-])c2cc(Cl)c(Cl)cc2[n+]1[O-],103% (inactive)
12,Cc1[nH]ccc2cc3nc4ccccc4c3cc12,34.4% (inactive)
13,C=C1CC[C@@H]2[C@](C)(COC(C)=O)[C@H](OC(C)=O)CC[C@@]2(C)[C@@H]1CC(NCc1ccccc1)C1=CCOC1=O (stereo not given in full),67.2% (inactive)
14,COC(=O)c1cc2oc(/C=N\NC(=O)c3cc4oc(C)c(C)c4[nH]3)cc2[nH]1,147% (inactive)
15,O=C(CSc1nnc(-c2cc(-c3ccccc3)nc3ccccc23)o1)c1ccc(Br)cc1,106% (inactive)
16,O=c1oc2c(cc1-c1ccc([N+](=O)[O-])cc1)C(O)Oc1ccccc1-2 (stereo not given),142% (inactive)
17,CC(C)Sc1nc(Cl)c(C#N)c(-c2ccc(F)cc2)n1,113% (inactive)
18,Cc1cc(C)cc(S(=O)(=O)n2ccc(-c3ccc4c(c3)CCC(C)(C)O4)n2)c1,89.8% (inactive)
19,CCc1nn2c(-c3ccc(Cl)cc3C)c(-c3cc(OC)c(OC)c(OC)c3)nc2s1,91.7% (inactive)
20,O=C(Nc1cccc(-n2cc(-c3ccncc3)c(-c3cc(O)cc(Cl)c3)n2)c1)Nc1ccc(Cl)c(Cl)c1,-15.1% (active)

row,Compound,growth
1,COc1ccccc1-n1c(-c2ccc(O)cc2C)cn2c3c(=O)[nH]c(=O)n(C)c3nc12,112% (inactive)
2,CCCCCN1C(=O)CCC1=O,101% (inactive)
3,O=C1NCCc2c1noc2-c1ccccc1,104% (inactive)
4,CCOC(=O)c1cc2oc(/C=C/c3cc(=O)c4cc(Cl)ccc4o3)cc2[nH]1,65.4% (inactive)
5,COc1cc(/C=C/C(=O)c2c(C)n([O-])c3ccccc3[n+]2=O)cc(OC)c1OC,32.6% (inactive)
6,O=C(c1ccccc1)C(CN1CCCCC1)c1ccccc1 (stereo not given),23.2% (inactive)
7,c1ccc2c(-c3nc4ccccc4[nH]3)cccc2c1,33.6% (inactive)
8,COc1cc(/C=C/c2cc(/C=C/c3ccc(O)c(OC)c3)n(C(=O)Cc3ccccc3)n2)ccc1O,17.3% (inactive)
9,O=C1NC(=O)/C(=C/c2ccc(Cl)cc2Cl)N1,117% (inactive)
10,Nc1nc2c(c(=O)[nH]1)C1(C(=O)Nc3ccccc31)c1c(nc(N)[nH]c1=O)N2,108% (inactive)
11,COc1ccc(NS(=O)(=O)N2CCCCC2)cc1,116% (inactive)
12,COc1ccc(-c2cc(-c3cccnc3)nc3sc(C(=O)Nc4ccccc4)c(N)c23)cc1OC,54.6% (inactive)
13,C/C(=C\CCc1ccoc1)CC/C=C(\C)CCCNc1ccc(F)cc1,101% (inactive)
14,Cc1cc2c(cc1C)[n+](Cc1ccc3ccccc3c1)cn2Cc1ccc2ccccc2c1,-89.5% (active)
15,CCN(CC)CCCCCCCNc1c2ccc(Cl)cc2nc2ccc(OC)cc12,-28.6% (active)
16,Cc1cc(C(=O)Nc2ccc3cc(CN4CCOCC4)ccc3n2)c(C)n1-c1ccccc1,70.2% (inactive)
17,COc1cc(Cl)cc(-c2nn(-c3cccc(NC(=O)c4cc(C(F)(F)F)cc(C(F)(F)F)c4)c3)cc2-c2ccncc2)c1,78.2% (inactive)
18,O=C(NCCNC(=O)Oc1cccc2ccccc12)Oc1cccc2ccccc12,112% (inactive)
19,COC(=O)[C@H](Cc1cn(C)cn1)NC(=O)[C@H](C)NC(=O)Nc1cc(C(F)(F)F)cc(C(F)(F)F)c1,-80.3% [100 µM] (active)
20,O=C1CNc2cc(Cl)ccc2N1,121% (inactive)

# Tested on: K-562 leukemia
# Assay: as above
# Details: 10 µM unless noted
row,Compound,growth
1,CC(=O)N1N=C(c2ccc(Cl)cc2)CC1c1c(C)nn(-c2ccccc2)c1N(C)Cc1ccccc1 (stereo not given),61.9% (inactive)
2,CC1(C)CC2(C)CC(=O)C1C(C(=O)O)C2C(=O)O (stereo not given),104% (inactive)
3,COc1ccc(-c2cnc(SCC(=O)Nc3ccc(-c4nc5ccccc5s4)cc3)n2-c2ccc(OC)cc2)cc1,108% (inactive)
4,COc1ccc2c(c1)[n+](=O)c(C(=O)/C=C/c1cc(OC)c(OC)c(OC)c1)c(C)n2[O-],35.4% (inactive)
5,Nc1c(C(=O)Nc2cccc(Cl)c2)sc2nc3c(cc12)C(O)CCC3 (stereo not given),10.6% (inactive)
6,COc1cccc(-c2nc(-c3ccc(N)cc3)co2)c1,84.5% (inactive)
7,O=C(Nc1ccccc1S)c1ccccc1,86.2% (inactive)
8,COc1ccc2c(c1)c(CC(=O)[Se]C)c(C)n2C(=O)c1ccc(Cl)cc1,29.8% (inactive)
9,Nc1nc(SCc2cccnc2)c2ncn(C3OC(CO)C(O)C3O)c2n1 (stereo not given),113% (inactive)
10,O=C1c2cc3c(cc2-c2c1c1ccc(Cl)cc1c(=O)n2CCCNCCO)OCO3,-78.3% (active)
11,N#Cc1c(NC(=O)c2ccco2)[n+]([O-])c2cc(Cl)c(Cl)cc2[n+]1[O-],96.4% (inactive)
12,Cc1[nH]ccc2cc3nc4ccccc4c3cc12,12.1% (inactive)
13,C=C1CC[C@@H]2[C@](C)(COC(C)=O)[C@H](OC(C)=O)CC[C@@]2(C)[C@@H]1CC(NCc1ccccc1)C1=CCOC1=O (stereo not given in full),24.7% (inactive)
14,COC(=O)c1cc2oc(/C=N\NC(=O)c3cc4oc(C)c(C)c4[nH]3)cc2[nH]1,84.1% (inactive)
15,O=C(CSc1nnc(-c2cc(-c3ccccc3)nc3ccccc23)o1)c1ccc(Br)cc1,91% (inactive)
16,O=c1oc2c(cc1-c1ccc([N+](=O)[O-])cc1)C(O)Oc1ccccc1-2 (stereo not given),76.8% (inactive)
17,CC(C)Sc1nc(Cl)c(C#N)c(-c2ccc(F)cc2)n1,16.2% (inactive)
18,Cc1cc(C)cc(S(=O)(=O)n2ccc(-c3ccc4c(c3)CCC(C)(C)O4)n2)c1,85.7% (inactive)
19,CCc1nn2c(-c3ccc(Cl)cc3C)c(-c3cc(OC)c(OC)c(OC)c3)nc2s1,78.4% (inactive)
20,O=C(Nc1cccc(-n2cc(-c3ccncc3)c(-c3cc(O)cc(Cl)c3)n2)c1)Nc1ccc(Cl)c(Cl)c1,1.06% (active)

row,Compound,growth
1,COc1ccccc1-n1c(-c2ccc(O)cc2C)cn2c3c(=O)[nH]c(=O)n(C)c3nc12,98.9% (inactive)
2,CCCCCN1C(=O)CCC1=O,114% (inactive)
3,O=C1NCCc2c1noc2-c1ccccc1,108% (inactive)
4,CCOC(=O)c1cc2oc(/C=C/c3cc(=O)c4cc(Cl)ccc4o3)cc2[nH]1,88.9% (inactive)
5,COc1cc(/C=C/C(=O)c2c(C)n([O-])c3ccccc3[n+]2=O)cc(OC)c1OC,21.8% (inactive)
6,O=C(c1ccccc1)C(CN1CCCCC1)c1ccccc1 (stereo not given),0.176% (active)
7,c1ccc2c(-c3nc4ccccc4[nH]3)cccc2c1,14.5% (inactive)
8,COc1cc(/C=C/c2cc(/C=C/c3ccc(O)c(OC)c3)n(C(=O)Cc3ccccc3)n2)ccc1O,1.69% (active)
9,O=C1NC(=O)/C(=C/c2ccc(Cl)cc2Cl)N1,104% (inactive)
10,Nc1nc2c(c(=O)[nH]1)C1(C(=O)Nc3ccccc31)c1c(nc(N)[nH]c1=O)N2,115% (inactive)
11,COc1ccc(NS(=O)(=O)N2CCCCC2)cc1,93.8% (inactive)
12,COc1ccc(-c2cc(-c3cccnc3)nc3sc(C(=O)Nc4ccccc4)c(N)c23)cc1OC,34.2% (inactive)
13,C/C(=C\CCc1ccoc1)CC/C=C(\C)CCCNc1ccc(F)cc1,68.6% (inactive)
14,Cc1cc2c(cc1C)[n+](Cc1ccc3ccccc3c1)cn2Cc1ccc2ccccc2c1,-57.3% (active)
15,CCN(CC)CCCCCCCNc1c2ccc(Cl)cc2nc2ccc(OC)cc12,-21.5% (active)
16,Cc1cc(C(=O)Nc2ccc3cc(CN4CCOCC4)ccc3n2)c(C)n1-c1ccccc1,27% (inactive)
17,COc1cc(Cl)cc(-c2nn(-c3cccc(NC(=O)c4cc(C(F)(F)F)cc(C(F)(F)F)c4)c3)cc2-c2ccncc2)c1,38% (inactive)
18,O=C(NCCNC(=O)Oc1cccc2ccccc12)Oc1cccc2ccccc12,102% (inactive)
19,COC(=O)[C@H](Cc1cn(C)cn1)NC(=O)[C@H](C)NC(=O)Nc1cc(C(F)(F)F)cc(C(F)(F)F)c1,-26.6% [100 µM] (active)
20,O=C1CNc2cc(Cl)ccc2N1,104% (inactive)
